Assay results: PubChem BioAssay (NCATS)
Records with an inconclusive call do not appear. The source made the active and inactive calls. Unless noted, calls follow the shape of the dose curve; as a rule, active = well fitted curve in the direction sought with a large enough effect; inconclusive = small, poorly fitted or top-dose-only effect, or another doubt; inactive = no such curve, though single readings can be large; an effect the other way counts as inactive or inconclusive.

Legend:
[1] = NS1 protein of Zika virus - qHTS assay to identify small molecule inhibitors in human HEK 293 cells (AID 1347053); also: series mostly up to about 46 µM; nearly all actives have a fitted effect of over 55% in size
In short: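 In this cell-based screen, HEK 293 cultures received compound for one hour before Zika MR766 at MOI = 0.5. NS1 was quantified 24 hours later by TR-FRET, normalized to virus-free wells and infected wells.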

[2] = molecular target: T1, Tyrosine-protein phosphatase non-receptor type substrate 1 (Homo sapiens) + Leukocyte surface antigen CD47 (Homo sapiens) (UniProt P78324+Q08722); experiment: CD47-SIRPalpha protein protein interaction - LANCE assay qHTS validation (AID 1347057; active = well fitted curve in the direction sought with a large enough effect in the signal ratio, with a control signal flat, not every such curve was filed as active; the % refers to the signal ratio; also: series mostly up to about 38 µM)
T1 sequence (P78324 whole entry, looked up, the tested form may be a part): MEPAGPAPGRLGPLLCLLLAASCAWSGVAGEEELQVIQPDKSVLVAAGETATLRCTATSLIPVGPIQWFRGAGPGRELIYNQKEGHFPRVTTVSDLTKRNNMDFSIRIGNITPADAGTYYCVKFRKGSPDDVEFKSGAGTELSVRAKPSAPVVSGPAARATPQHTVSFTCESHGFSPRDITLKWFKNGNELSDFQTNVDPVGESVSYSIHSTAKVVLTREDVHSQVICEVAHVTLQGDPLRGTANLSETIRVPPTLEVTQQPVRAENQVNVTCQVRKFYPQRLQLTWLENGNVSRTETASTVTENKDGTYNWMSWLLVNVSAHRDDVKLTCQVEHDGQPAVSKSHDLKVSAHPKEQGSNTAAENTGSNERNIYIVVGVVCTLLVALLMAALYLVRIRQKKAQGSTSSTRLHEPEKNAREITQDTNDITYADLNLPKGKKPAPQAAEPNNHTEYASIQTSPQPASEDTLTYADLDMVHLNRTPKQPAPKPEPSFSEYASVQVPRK
T1 sequence (Q08722 whole entry, looked up, the tested form may be a part): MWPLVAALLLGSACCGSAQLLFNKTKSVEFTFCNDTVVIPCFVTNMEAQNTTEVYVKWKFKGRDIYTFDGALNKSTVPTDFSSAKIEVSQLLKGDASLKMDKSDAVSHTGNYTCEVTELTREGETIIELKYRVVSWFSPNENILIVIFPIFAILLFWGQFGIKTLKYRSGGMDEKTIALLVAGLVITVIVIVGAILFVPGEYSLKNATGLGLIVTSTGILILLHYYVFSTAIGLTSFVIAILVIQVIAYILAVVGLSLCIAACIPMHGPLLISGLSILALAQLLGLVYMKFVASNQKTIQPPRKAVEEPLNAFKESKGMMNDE
In short: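 Inhibition of soluble CD47/SIRPalpha ectodomain association by titrated compounds, measured as 665/615 nm time-resolved FRET ratio after sequential 30 min room-temperature incubations.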

[3] = molecular target: T1, Tyrosine-protein phosphatase non-receptor type substrate 1 (Homo sapiens) + Leukocyte surface antigen CD47 (Homo sapiens); experiment: CD47-SIRPalpha protein protein interaction - HTRF assay qHTS validation (AID 1347058; active = well fitted curve in the direction sought with a large enough effect in the signal ratio, not every such curve was filed as active; the % refers to the signal ratio; also: series mostly up to about 38 µM)
In short: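 Soluble extracellular domains (6His-CD47, Avi-tag-biotinylated SIRPalpha) in PBS pH 7.4 with 0.05% IGEPAL CA-630. Compounds were preincubated 30 min at RT with CD47 and anti-His-Eu, then SIRPalpha and SAV-XL665 were added. TR-FRET 665/615 ratio.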

[4] = molecular target: T1, Tyrosine-protein phosphatase non-receptor type substrate 1 (Homo sapiens) + Leukocyte surface antigen CD47 (Homo sapiens); experiment: CD47-SIRPalpha protein protein interaction - Alpha assay qHTS validation (AID 1347059);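 also: bead proximity luminescence from CD47 binding SIRPalpha after compound preincubation with SIRPalpha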; also: potency is read from the fitted curve at half-maximal effect
In short: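 AlphaScreen signal between CD47-His (12.5 nM) and biotin-SIRPalpha (25 nM) soluble extracellular domains, bead-captured via Ni-NTA and streptavidin. Compounds, in 7-point titrations, met SIRPalpha 30 min before CD47; PBS pH 7.4 with 0.05% IGEPAL.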

[5] = molecular target: Parathyroid hormone/parathyroid hormone-related peptide receptor (Homo sapiens) (UniProt Q03431); experiment: qHTS for PTHR1 Agonists: Optimization Screen against the NCGC LOPAC library (AID 1347079);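 also: GloSensor cAMP luminescence in HEK-293 GP2 cells expressing human PTHR1 with IBMX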
Chain of Parathyroid hormone/parathyroid hormone-related peptide receptor (Homo sapiens) (Q03431 whole entry, looked up): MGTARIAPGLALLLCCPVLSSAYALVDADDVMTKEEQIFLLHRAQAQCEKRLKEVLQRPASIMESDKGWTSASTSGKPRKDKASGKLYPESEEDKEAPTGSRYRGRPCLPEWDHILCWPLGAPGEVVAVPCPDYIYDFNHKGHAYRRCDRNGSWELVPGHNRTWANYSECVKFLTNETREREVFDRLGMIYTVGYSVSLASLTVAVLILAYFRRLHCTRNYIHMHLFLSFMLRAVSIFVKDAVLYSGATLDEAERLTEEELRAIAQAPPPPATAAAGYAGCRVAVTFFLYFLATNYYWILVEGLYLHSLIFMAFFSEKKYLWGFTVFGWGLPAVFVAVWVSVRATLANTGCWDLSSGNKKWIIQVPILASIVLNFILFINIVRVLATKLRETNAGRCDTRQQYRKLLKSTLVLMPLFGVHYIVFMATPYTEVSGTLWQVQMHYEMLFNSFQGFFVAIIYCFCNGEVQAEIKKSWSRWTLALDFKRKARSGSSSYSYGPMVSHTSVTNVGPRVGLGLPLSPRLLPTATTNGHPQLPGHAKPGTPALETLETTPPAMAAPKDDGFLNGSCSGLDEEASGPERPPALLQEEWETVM
In short: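 Signal increase flags agonism. GP2 cells, derived from HEK-293, express human PTHR1 and a GloSensor cAMP construct.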

[6] = molecular target: N-terminal Xaa-Pro-Lys N-methyltransferase 1 (Homo sapiens) (UniProt Q9BV86); experiment: qHTS Assay for Inhibitors of N-terminal methyltransferase 1 (NTMT1): LOPAC validation of the NTMT1 SAHH-coupled ThioGlo3 Assay (AID 1347143);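 also: SAH from peptide methylation measured as thiol fluorescence via SAHH coupling and ThioGlo3; nearly all actives have a fitted effect of over 70% in size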; also: potency is read from the fitted curve at half-maximal effect
Chain of N-terminal Xaa-Pro-Lys N-methyltransferase 1 (Homo sapiens) (Q9BV86 whole entry, looked up): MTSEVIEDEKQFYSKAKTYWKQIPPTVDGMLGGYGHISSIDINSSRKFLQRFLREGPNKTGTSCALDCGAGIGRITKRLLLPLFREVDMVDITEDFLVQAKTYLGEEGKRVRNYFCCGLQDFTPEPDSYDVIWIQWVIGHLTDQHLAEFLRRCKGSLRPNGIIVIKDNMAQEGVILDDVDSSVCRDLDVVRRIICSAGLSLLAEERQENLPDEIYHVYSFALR
In short: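 NTMT1 125nM + cpds (various conc.), 1 min RT; add SAM 100uM/SAHH 10uM/ThioGlo3 15uM (addition mix). SAHH-coupled thiol detection, Ex340/Em450, t0 and 30 min RT; signal normalized to background. LOPAC 1280-cpd pilot.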

[7] = tested on: Zika virus NS2B-NS3 protease (unlinked); experiment: Optimization of GU AMC qHTS for Zika virus inhibitors: Unlinked NS2B-NS3 protease assay (AID 1347151); also: nearly all actives have a fitted effect of over 80% in size; also: potency is read from the fitted curve at half-maximal effect
In short: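 In this qHTS, compounds acted on 25 nM unlinked Zika NS2B–NS3 in pH 8.0 Tris/Tween buffer. Cleavage of an AMC peptide ran 15 min at room temperature, to about 20% conversion.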

Furin (Homo sapiens) = Furin (Homo sapiens) (UniProt P09958); experiment: Furin counterscreen qHTS for Zika virus inhibitors (AID 1347149); also: nearly all actives have a fitted effect of over 70% in size; also: potency is read from the fitted curve at half-maximal effect
Chain of Furin (Homo sapiens) (P09958 whole entry, looked up): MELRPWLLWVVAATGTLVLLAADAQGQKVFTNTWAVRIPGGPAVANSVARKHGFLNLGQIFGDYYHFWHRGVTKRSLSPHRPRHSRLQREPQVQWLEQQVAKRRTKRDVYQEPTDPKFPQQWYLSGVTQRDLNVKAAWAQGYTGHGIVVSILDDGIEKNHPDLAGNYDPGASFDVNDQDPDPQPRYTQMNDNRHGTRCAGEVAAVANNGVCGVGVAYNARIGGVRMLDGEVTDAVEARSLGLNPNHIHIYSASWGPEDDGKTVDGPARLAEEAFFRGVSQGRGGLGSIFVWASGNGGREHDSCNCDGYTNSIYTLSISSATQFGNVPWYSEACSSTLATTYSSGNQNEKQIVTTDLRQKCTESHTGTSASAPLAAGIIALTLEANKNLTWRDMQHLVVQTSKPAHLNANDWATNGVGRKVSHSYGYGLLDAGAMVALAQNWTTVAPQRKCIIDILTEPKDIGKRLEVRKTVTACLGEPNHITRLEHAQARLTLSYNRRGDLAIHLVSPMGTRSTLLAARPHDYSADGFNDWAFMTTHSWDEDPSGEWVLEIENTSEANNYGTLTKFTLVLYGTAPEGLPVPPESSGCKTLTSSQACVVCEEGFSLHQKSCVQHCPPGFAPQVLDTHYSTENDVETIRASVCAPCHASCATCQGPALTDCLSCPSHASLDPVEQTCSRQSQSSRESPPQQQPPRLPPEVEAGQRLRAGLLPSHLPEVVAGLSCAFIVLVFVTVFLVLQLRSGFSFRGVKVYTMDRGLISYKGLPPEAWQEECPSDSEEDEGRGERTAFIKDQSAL
In short: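 Counterscreen measures cleavage of 2 microM BOC-RVRR-AMC, below its ~15 microM Km, by 5 nM full-length human furin at pH 7.0 after a 15-min compound preincubation. Inhibition derives from the 15-min fluorescence increase at 37C.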

[8] = tested on: Zika virus NS2B-NS3 protease (linked construct); experiment: Confirmatory screen NINDS AMC qHTS for Zika virus inhibitors (AID 1347152); also: nearly all actives have a fitted effect of over 70% in size; also: potency is read from the fitted curve at half-maximal effect
In short: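 Concentration-response confirmation used the NINDS linked protease (NS2B hydrophilic domain joined to NS3 protease domain), 1 nM, with a 15-min compound preincubation. Substrate, Nle-KRR-AMC at 10 microM, was read by UV fluorescence before and after 15 min.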

[9] = tested on: Zika virus NS2B-NS3 protease (unlinked complex); experiment: Confirmatory screen GU AMC qHTS for Zika virus inhibitors (AID 1347153); also: nearly all actives have a fitted effect of over 70% in size
In short: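 Noncovalent NS2B hydrophilic domain/NS3 protease complex (25 nM) in 10 mM Tris-HCl pH 8.0, 0.01% Tween 20 was preincubated 15 min at room temperature with compounds. Then 10 µM AMC substrate (Km 18.3 µM) was added; fluorescence was read over 15 min and fitted to a 4-parameter Hill equation.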

Measured: Potency

O=C(O)CCC(=O)N1CCCC1C(=O)O (stereo not given)
not listed: Furin (Homo sapiens) | [8] | [9]
inactive: all other assays above

CC(=O)NNC(=O)N1Cc2ccccc2Oc2ccc(Cl)cc21
not listed: Furin (Homo sapiens) | [8] | [9]
inactive: all other assays above

N[C@H](C(=O)O)[C@H](O)C(=O)O
not listed: Furin (Homo sapiens) | [8] | [9]
inactive: all other assays above

C=CCNc1ncnc2ccc(Br)cc12
not listed: Furin (Homo sapiens) | [8] | [9]
inactive: all other assays above

OC[C@H]1O[C@@H](n2cnc3cncnc32)[C@H](O)[C@@H]1O
active: [6] 3.16 µM
not listed: Furin (Homo sapiens) | [8] | [9]
inactive: all other assays above

NC1CCN(O)C1=O (stereo not given)
not listed: Furin (Homo sapiens) | [8] | [9]
inactive: all other assays above

CN[C@H](CC(=O)O)C(=O)O
not listed: Furin (Homo sapiens) | [8] | [9]
inactive: all other assays above

CC1=C(C(=O)O)N2C(=O)[C@@H](NC(=O)C(N)C3=CCC=CC3)[C@H]2SC1 (stereo not given in full)
not listed: Furin (Homo sapiens) | [8] | [9]
inactive: all other assays above

O=C1Nc2ccc(I)cc2/C1=C/c1cc(Br)c(O)c(Br)c1
active: [4] 14.7 µM | [6] 56.2 µM | [7] 5.97 µM
inactive: [1] | [2] | [3] | [5]

NC(Cc1cccc(-c2ccccc2CP(=O)(O)O)c1)C(=O)O (stereo not given)
not listed: Furin (Homo sapiens) | [8] | [9]
inactive: all other assays above

CCOC(=O)C12CC1/C(=N/O)c1ccccc1O2 (stereo not given)
not listed: Furin (Homo sapiens) | [8] | [9]
inactive: all other assays above

O=C(O)C1CCNCC1
not listed: Furin (Homo sapiens) | [8] | [9]
inactive: all other assays above

C[C@@]1(C2CCCC2)Cc2cc(OCC(=O)O)c(Cl)c(Cl)c2C1=O
not listed: Furin (Homo sapiens) | [8] | [9]
inactive: all other assays above

COc1cc(C(O)C(=O)O)ccc1O (stereo not given)
inactive: [1] | [2] | [3] | [4] | [5] | [7]

O=C(O)C1CN(CCCP(=O)(O)O)CCN1 (stereo not given)
not listed: Furin (Homo sapiens) | [8] | [9]
inactive: all other assays above

O=c1onc2n1-c1cc(Br)ccc1OC2
not listed: Furin (Homo sapiens) | [8] | [9]
inactive: all other assays above

O[Si](CCCN1CCCCC1)(c1ccc(F)cc1)C1CCCCC1 (stereo not given)
not listed: Furin (Homo sapiens) | [8] | [9]
inactive: all other assays above

NC1C=CC=C(C(=O)O)C1 (stereo not given)
inactive: [1] | [2] | [3] | [4] | [5] | [7]

C=C1C[C@@]23CC[C@H]4[C@@](C)(CCC[C@@]4(C)C(=O)O)[C@@H]2CC[C@]1(O)C3
not listed: Furin (Homo sapiens) | [8] | [9]
inactive: all other assays above

c1ccc2c(c1)CCC[C@H]2Nc1nc2ccccc2[nH]1
not listed: Furin (Homo sapiens) | [8] | [9]
inactive: all other assays above

C/C(=C\c1ccc(C(=O)O)cc1)c1ccc2c(c1)C(C)(C)CCC2(C)C
active: Furin (Homo sapiens) 21.5 µM | [7] 10.6 µM | [8] 24.1 µM | [9] 24.1 µM
not listed: [6]
inactive: all other assays above

C=CCN1CCc2c(cc(O)c(O)c2Br)[C@@H](c2ccccc2)C1
active: [7] 18.9 µM
not listed: [6]
inactive: all other assays above

O=c1cc(-c2ccccc2F)[nH]c2cc3c(cc12)OCO3
inactive: [1] | [2] | [3] | [4] | [5]
active: [6] 56.2 µM | [7] 26.7 µM

Cc1cc(Cn2cnc3c2C[C@@H](C(=O)O)N(C(=O)C(c2ccccc2)c2ccccc2)C3)ccc1N
not listed: Furin (Homo sapiens) | [8] | [9]
inactive: all other assays above

C=C1C[C@@]23CC[C@H]4[C@@](C)(CCC[C@@]4(C)C(=O)OC4OC(CO)C(O)C(O)C4O)[C@@H]2CC[C@]1(OC1OC(CO)C(O)C(O)C1OC1OC(CO)C(O)C(O)C1O)C3 (stereo not given in full)
not listed: Furin (Homo sapiens) | [8] | [9]
inactive: all other assays above

C[N+](C)(C)CC=O
not listed: Furin (Homo sapiens) | [8] | [9]
inactive: all other assays above

CCCc1c(OCCCOc2ccc(OCC(=O)O)cc2)ccc(C(C)=O)c1O
inactive: [1] | [2] | [3] | [4] | [5] | Furin (Homo sapiens)

COc1ccccc1N1CCN(CCCNc2c(C)c(=O)n(C)c(=O)n2C)CC1
not listed: [6] | [7]
inactive: all other assays above

NC(N)=[N+]1CCc2ccccc2C1
not listed: Furin (Homo sapiens) | [8] | [9]
inactive: all other assays above

NCCC1CCCC(CCN)N1 (stereo not given)
inactive: [1] | [2] | [3] | [4] | [5] | [7]

N=S(=O)(O)Cc1noc2ccccc12
not listed: Furin (Homo sapiens) | [8] | [9]
inactive: all other assays above

N=C(N)c1ccccc1
not listed: Furin (Homo sapiens) | [8] | [9]
inactive: all other assays above

CC(/C=C/c1cccc(Oc2ccc(F)cc2)c1)N(O)C(N)=O (stereo not given)
not listed: Furin (Homo sapiens) | [8] | [9]
inactive: all other assays above

CCN(CC)CCOC(=O)c1cc(Cl)c(N)cc1OC
inactive: [1] | [2] | [3] | [4] | [5] | [7]

COc1cc(C(O)CO)ccc1O (stereo not given)
not listed: Furin (Homo sapiens) | [8] | [9]
inactive: all other assays above

O=C(OCCN1CCOCC1)C1(c2ccccc2)CCCCC1
inactive: [1] | [2] | [3] | [4] | [5] | [7]

N[C@H](C(=O)O)c1cc(O)cc(O)c1
not listed: Furin (Homo sapiens) | [8] | [9]
inactive: all other assays above

O=C(O)c1cc2cc(F)ccc2[nH]1
active: [6] 56.2 µM | [7] 26.7 µM
inactive: [1] | [2] | [3] | [4] | [5]

CCCCCCCCCCCCCCC[C@H](O)[C@H](N)CO
not listed: Furin (Homo sapiens) | [8] | [9]
inactive: all other assays above

O=C(O)c1ccccc1Nc1cccc(OCc2ccc3ccccc3n2)c1
active: [7] 29.9 µM
not listed: [6] | [8] | [9]
inactive: all other assays above

O=C(O)/C=C/c1ccc(O)c(O)c1
active: [6] 44.7 µM
not listed: Furin (Homo sapiens) | [8] | [9]
inactive: all other assays above

CC(C)C[C@H](NC(=O)[C@H](O)[C@H](N)Cc1ccccc1)C(=O)O
not listed: Furin (Homo sapiens) | [8] | [9]
inactive: all other assays above

C=C(C)C1CC=C(C(=O)O)CC1 (stereo not given)
not listed: Furin (Homo sapiens) | [8] | [9]
inactive: all other assays above

NC1(C(=O)O)CC1
not listed: Furin (Homo sapiens) | [8] | [9]
inactive: all other assays above

CC(N)(Cc1ccc(O)c(O)c1)C(=O)O (stereo not given)
inactive: [1] | [2] | [3] | [4] | [5] | [7]

NC(=O)c1cc[n+](CC2=C(C(=O)O)N3C(=O)[C@@H](NC(=O)[C@@H](c4ccccc4)S(=O)(=O)[O-])[C@H]3SC2)cc1
not listed: Furin (Homo sapiens) | [8] | [9]
inactive: all other assays above

CN1CC(O)C(O)C(O)C1CO (stereo not given)
not listed: Furin (Homo sapiens) | [8] | [9]
inactive: all other assays above

CC(N)=O
not listed: Furin (Homo sapiens) | [8] | [9]
inactive: all other assays above

C=CCN1CCc2cc(O)c(O)cc2C(c2ccccc2)C1 (stereo not given)
active: [6] 35.5 µM
not listed: Furin (Homo sapiens) | [8] | [9]
inactive: all other assays above

CCCCS(=N)(=O)CC[C@H](N)C(=O)O (stereo not given in full)
not listed: Furin (Homo sapiens) | [8] | [9]
inactive: all other assays above

CN(C)CCCc1cc(C(=O)Nc2ccc(-c3ccncc3)cc2)ccc1O
inactive: [1] | [2] | [3] | [4] | [5] | [7]

CCCCCC[C@@H]([C@@H](C)O)n1cnc2c(N)ncnc21
inactive: [1] | [2] | [3] | [4] | [5] | [7]

Nc1nc2c(cnn2CCc2ccccc2)c2nc(-c3ccco3)nn12
inactive: [1] | [2] | [3] | [4] | [5]
active: [7] 23.8 µM

CCCC(=O)NCCc1c2n(c3ccc(OC)cc13)CCCc1ccccc1-2
active: [7] 26.7 µM
inactive: [1] | [2] | [3] | [4] | [5]

NCC(O)(CS(=O)(=O)O)c1ccc(Cl)cc1 (stereo not given)
inactive: [1] | [2] | [3] | [4] | [6] | [7]

NC1(C(=O)O)CCCCC1
inactive: [1] | [2] | [3] | [4] | [6] | [7]

NOCC(=O)O
inactive: [1] | [2] | [3] | [4] | [6] | [7]
